Test results published in PubChem BioAssay (NCATS).
Results filed as inconclusive are left out. Where a call stands in place of a potency, no number is given. The source made the active and inactive calls. Unless noted, calls come from the whole dose curve; as a rule, active = well fitted curve in the direction sought with a large enough effect; inconclusive = small, poorly fitted or top-dose-only effect, or another doubt; inactive = no such curve, though single readings can be large; an effect the other way counts as inactive or inconclusive. Numbered stars: 1 amine (or outer) side, 2 acyl side, 3 side chain; on linkers, the order of the positions; unused ones are H or OH. Square brackets hold non-standard residues; d marks the D form. Peptide text beside a SMILES is read from it. ξ: configuration not given here. X4 = O=C(C1CC2(c3ccc(O)cc3)c3ccccc3NC2N1[*:1])[*:2]; ξW = NC(Cc1c[nH]c2ccccc12)C(=O)O; ξY = NC(Cc1ccc(O)cc1)C(=O)O

Legend:
[1] = HEK-293 Cancer Cell Toxicity qHTS against the NCATS CANVASS Library (AID 1347355); note: nearly all actives have a fitted effect of over 65% in size
In short: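 qHTS cytotoxicity: compounds tested in 11 concentrations on 1000 seeded cells per well over 72 h; bortezomib served as control; signal from CellTiter-Glo luminescence.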

[2] = HPAF-II 18hr Apoptosis Induction qHTS against the NCATS CANVASS Library (AID 1347360)
In short: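 HPAF-II cells (500/well, DMEM + 10% FBS) were exposed to compounds for 18 hours at 37 degrees C. Caspase-3/7 activity was then read by Caspase-Glo 3/7 luminescence after 15 min at room temperature.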

[3] = G06 Cancer Cell Toxicity qHTS against the NCATS CANVASS Library (AID 1347368); note: nearly all actives have a fitted effect of over 60% in size; note: potency is the fitted concentration of half-maximal effect
In short: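 Cytotoxicity toward canine glioma G06 cells is scored from cellular ATP via luminescence after 72 hr compound exposure at 500 cells/well.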

[4] = qHTS for Hypoxia signaling pathway (HIF-1) antagonists against the NCATS CANVASS Library (AID 1347374);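 note: HRE-bla ME-180 cells stimulated with cobalt chloride to stabilize HIF-1alpha; nearly all actives have a fitted effect of over 60% in size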
In short: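 HRE-bla ME-180 cells (2,000/well, 0.5% dialyzed FBS) were pre-incubated 5 h, then given an 11-point compound series plus CoCl2 (60 uM solution as added) for 17 h at 37C. CCF4 β-lactamase read (ex 405, em 460/530 nm) after 2 h at RT.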

[5] = qHTS for activators of Nrf2/ARE signaling pathway screened against the NCATS CANVASS Library (AID 1347391); note: nearly all actives have a fitted effect of over 60% in size; note: potency is the fitted concentration of half-maximal effect
In short: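 Cells carrying an ARE-driven beta-lactamase reporter (HepG2 background) are dosed for 16 h, then stained with CCF4. Cell viability in the same wells is measured by CellTiter-Glo luminescence.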

[6] = qHTS for inhibitors of ER calcium dysfunction: SERCaMP assay screened against the NCATS CANVASS Library (AID 1347393); note: nearly all actives have a fitted effect of over 40% in size; note: potency is the fitted concentration of half-maximal effect;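 for activity change, negative = inhibition: lower secreted reporter signal means inhibitor of ER calcium depletion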
In short: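 qHTS in SH-SY5Y reporter cells: 16 h compound pretreatment, 4 h thapsigargin, then secreted Gaussia luciferase measured by luminescence.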

[7] = ZIKV-mCherry secondary qHTS for Zika virus inhibitors (AID 1347158); note: top concentration of the series differs between compounds
In short: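 After overnight seeding at 37 °C, Vero cells receive compound and then ZIKV-mCherry (MOI 1). Following 48-72 h infection, cells are fixed, counterstained with Hoechst, and imaged; percent infected cells is derived from an mCherry intensity cut-off of 450 RFU.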

[8] = Tertiary RLuc qRT-PCR qHTS assay for Zika virus inhibitors (AID 1347169); note: top concentration of the series differs between compounds; nearly all actives have a fitted effect of over 55% in size
In short: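 Vero cells (1,000 per well) plated overnight at 37 degrees C, treated with compound in DMSO, then infected with recombinant ZIKV-RLuc (Cambodian) at MOI 1-2 for 48-72 hrs. Live-cell Renilla luciferase substrate added; luminescence read after 1-1.5 hrs.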

[9] = SDT Cancer Cell Toxicity qHTS against the NCATS CANVASS Library (AID 1347365); note: nearly all actives have a fitted effect of over 60% in size; note: potency is the fitted concentration of half-maximal effect
In short: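 Dispense 500 SDT cells per well; pin-transfer compounds; incubate 72 hr at 37C, 5% CO2, 95% RH; add CellTiterGlo and read luminescence.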

[10] = qHTS for Antimalaria activity screened against the NCATS CANVASS Library (AID 1347380); note: nearly all actives have a fitted effect of over 40% in size; note: potency is the fitted concentration of half-maximal effect;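 for activity change, negative = inhibition: Plasmodium falciparum strain Dd2 asexual parasites grown in red blood cells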
In short: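 Growth inhibition of asexual erythrocytic P. falciparum Dd2 was quantified by SYBR Green DNA staining. Cultures grew 72 h with compound (11-point series) in hypoxic gas at 37C; lysis and staining lasted 18 h.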

[11] = Redox Reaction Profiling qHTS: Assay Interference Panel against the NCATS CANVASS Library (AID 1347401); note: potency is the fitted concentration of half-maximal effect
In short: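 Resazurin (5 uM) conversion to resorufin measured with 200 uM DTT in 50 mM HEPES pH 7.3, 50 mM NaCl. Compounds tested in 11-point qHTS series. Fluorescence (ex 525/em 598 nm) read before and after 15 min dark incubation.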

[12] = qHTS Assay for Lipid Storage Modulators (AID 1519; calls by dose curve); conditions: Drosophila S3 cells, BODIPY lipid droplet/cell ratio, laser cytometry, cells loaded with oleic acid
In short: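 Cells seeded at 5,000 per well were treated with compounds over a concentration series and loaded with oleic acid (400 uM, as added). Lipid droplet fluorescence (488 nm excitation, 500-530 nm channel) was read by laser-scanning cytometry and normalized to 20 uM Triacsin C.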

SMILES: C[C@@H]1O[C@H](c2c(O)cc(O)c3c(=O)cc(-c4ccc(O)cc4)oc23)[C@H](O)[C@H](O)[C@H]1O
- Potency [1]: inactive
- Potency [2]: inactive
- Potency [3]: inactive
- Potency [4]: inactive
- Potency [5]: inactive
- Potency [6]: inactive

SMILES: Cc1ccc(-c2nnc(Nc3ccc(S(N)(=O)=O)cc3)c3ccccc23)cc1S(=O)(=O)N1CCOCC1
- Potency [7]: inactive
- Potency [8]: inactive

SMILES: CC(=O)O[C@H]1CC[C@@]2(C)C(CC[C@]3(C)C2CC=C2C4CC(C)(C)CC[C@]4(C)CC[C@]23C)C1(C)C (stereo partly specified)
- Potency [1]: inactive
- Potency [9]: inactive
- Potency [3]: inactive
- Potency [4]: inactive
- Potency [10]: inactive
- Potency [5]: inactive
- Potency [6]: inactive
- Potency [11]: inactive

SMILES: CC(C)=CCC/C(C)=C/Cc1c(O)c(CC=C(C)C)c(O)c2c(=O)c3cc(O)ccc3oc12
- Potency [2]: inactive
- Potency [9]: 20.9 µM (active)
- Potency [3]: 23.5 µM (active)
- Potency [5]: 2.63 µM (active)
- Potency [11]: inactive

SMILES: C1=C2CCCN[C@@H]2[C@@H]2CCN3CCCC[C@@H]3[C@H](C1)C2
- Potency [1]: inactive
- Potency [2]: inactive
- Potency [9]: inactive
- Potency [3]: inactive
- Potency [5]: inactive
- Potency [6]: inactive
- Potency [11]: inactive

SMILES: CC1=CC[C@@]2(C[C@@H]1O)[C@@H](C(=O)O)CC[C@H]2C(C)C
- Potency [1]: inactive
- Potency [2]: inactive
- Potency [3]: inactive
- Potency [4]: inactive
- Potency [5]: inactive
- Potency [11]: inactive

SMILES: C=C1[C@H]2CC[C@@]3(C=CC(=O)[C@@](C)(CCC(=O)Nc4c(O)ccc(C(=O)O)c4O)C3C2)[C@H]1O (stereo partly specified)
- Potency [1]: inactive
- Potency [3]: inactive
- Potency [4]: inactive
- Potency [10]: inactive
- Potency [5]: inactive
- Potency [6]: inactive

SMILES: CC1C(=O)C23CCC1C[C@]21O[C@@H]2C(C)(C)C=CC(=O)[C@@]23COC1=O (stereo partly specified)
- Potency [2]: inactive
- Potency [3]: inactive
- Potency [5]: inactive

SMILES: CC[C@@H]1C[C@@]2(CC)OC(=O)[C@@]3(CC)OC(=O)[C@@H]1[C@@H]23
- Potency [1]: inactive
- Potency [2]: inactive
- Potency [9]: inactive
- Potency [3]: inactive
- Potency [4]: inactive
- Potency [5]: inactive
- Potency [6]: inactive
- Potency [11]: inactive

SMILES: Cc1cc(O)cc2oc(C[C@H](C)O)cc(=O)c12
- Potency [2]: inactive
- Potency [9]: 1.48 µM (active)
- Potency [4]: inactive
- Potency [10]: inactive
- Potency [5]: inactive
- Potency [6]: inactive
- Potency [11]: inactive

SMILES: C/C1=C\CC(=O)/C=C/C=C\c2csc(n2)[C@@H](C)NC(=O)C[C@@](S)([C@@H](C)C(=O)O)CC1
- Potency [1]: inactive
- Potency [9]: inactive
- Potency [3]: inactive
- Potency [10]: inactive
- Potency [5]: 18.6 µM (active)

SMILES: COC1C(O)C(OC(N)=O)C(Oc2ccc3c(O)c(NC(=O)c4ccc(O)c(CC=C(C)C)c4)c(=O)oc3c2C)OC1(C)C (stereo unspecified)
- Potency [2]: inactive
- Potency [3]: inactive
- Potency [4]: inactive
- Potency [5]: inactive
- Potency [6]: 27.2 µM (active)

SMILES: OCc1ccc2ocnc2c1
- Potency [2]: inactive
- Potency [3]: inactive
- Potency [4]: inactive
- Potency [10]: inactive
- Potency [5]: inactive
- Potency [6]: inactive

SMILES: O=C(O)[C@@]12COC3(O)C1CCN1CC[C@H]3[C@@H]1c1c2[nH]c2ccccc12
- Potency [2]: inactive
- Potency [3]: inactive
- Potency [4]: inactive
- Potency [10]: inactive
- Potency [5]: inactive
- Potency [11]: 21.5 µM (active)

SMILES: COc1ccc2cc(NC(=O)C3=NO[C@H]4[C@H](O)C=C[C@@H](Cl)[C@@]4(O)C3)c(=O)oc2c1OC
- Potency [2]: inactive
- Potency [3]: 11.8 µM (active)
- Potency [4]: inactive
- Potency [10]: inactive
- Potency [6]: 15.3 µM (active)
- Potency [11]: inactive

SMILES: COc1cc(/C=C/C(=O)O)ccc1O
- activity change, negative = inhibition ([12]; at 57.5 µM (top of the series)): 8.29% (inactive)
- max response ([12]; measured here: cell count channel max response): 5.04%
- max response ([12]; measured here: lipid channel max response): 17.5%
- Potency [1]: inactive
- Potency [9]: inactive
- Potency [3]: inactive
- Potency [4]: inactive
- Potency [10]: 0.0033 µM (active)
- Potency [5]: inactive
- Potency [6]: inactive
- Potency [11]: inactive

SMILES: CC[C@H](C)[C@H](NC(=O)C(Cc1ccc(O)cc1)NC(=O)C(Cc1c[nH]c2ccccc12)NC(=O)[C@H](C)N)C(=O)N1C(C(=O)NC(Cc2ccc(O)cc2)C(=O)O)CC2(c3ccc(O)cc3)c3ccccc3NC12 (stereo partly specified) (H-A[ξW][ξY]I[X4][ξY]-OH)
- Potency [1]: inactive
- Potency [2]: inactive
- Potency [9]: inactive
- Potency [3]: inactive
- Potency [10]: inactive
- Potency [5]: inactive
- Potency [6]: inactive

SMILES: C[C@]12CC[C@]3(C1)[C@H](CC2=O)CC(OC(=O)c1ccccc1)[C@H]1[C@@](CO)(C(=O)O)CCC[C@@]13C (stereo partly specified)
- Potency [1]: inactive
- Potency [2]: inactive
- Potency [9]: inactive
- Potency [3]: 10.5 µM (active)
- Potency [5]: 18.6 µM (active)
- Potency [6]: inactive
- Potency [11]: inactive
